Test results as given in PubChem BioAssay AID1159580 (chemical genetic matrix, 2015).
Among all 5,500 compounds or so, about 2,000 (36%) were called active. Inconclusive results (about 18%) are left out. No stated cut-off is given here; in the data, active means normalized growth mostly below about 0.91 (no sharp cut-off); inconclusive means no clear call, values can overlap the other calls; inactive means mostly above about 0.92. The list shows a part of the results.

Assay: chemical genetic growth profiling, strain panel (AID 1159580);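 further: tested at 20 µM; growth read once vehicle control cultures reached saturation at 30 °C; 1 = growth at the plate median or of vehicle wells; lower values mean less growth of the strain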
Settings: growth OD

Measured: normalized growth

NCC(=O)CCC(=O)O
inactive: S. cerevisiae deletion strains, locus YJR075W, strain HOC1, active compounds read low 1.02 | S. cerevisiae deletion strains, locus YKL009W, strain mrt4, active compounds read low 1.07 | S. cerevisiae deletion strains, locus YKL068W, active compounds read low 0.995 | S. cerevisiae deletion strains, locus YKL085W, strain MDH1 (second series), active compounds read low 0.997 | S. cerevisiae deletion strains, locus YKL085W, strain MDH1, active compounds read low 0.997 | S. cerevisiae deletion strains, locus YKL160W, strain elf1, active compounds read low 0.98 | S. cerevisiae deletion strains, locus YKL190W, strain CNB1, active compounds read low 1.01 | S. cerevisiae deletion strains, locus YKR001C, strain vps1, active compounds read low 0.982 | S. cerevisiae deletion strains, locus YKR026C, strain gcn3, active compounds read low 0.981 | S. cerevisiae deletion strains, locus YKR091W, strain srl3, active compounds read low 0.981 | S. cerevisiae deletion strains, locus YLL001W, strain dnm1, active compounds read low 0.93 | S. cerevisiae deletion strains, locus YLL026W, active compounds read low 0.982 | S. cerevisiae deletion strains, locus YLL041C, strain sdh2, active compounds read low 0.987 | S. cerevisiae deletion strains, locus YLR027C, strain aat2, active compounds read low 0.98 | S. cerevisiae deletion strains, locus YLR039C, strain RIC1, active compounds read low 1.03 | S. cerevisiae deletion strains, locus YLR058C, strain SHM2, active compounds read low 1.01 | S. cerevisiae deletion strains, locus YLR102C, strain apc9, active compounds read low 0.983 | S. cerevisiae deletion strains, locus YLR113W, strain HOG1, active compounds read low 1.03 | S. cerevisiae deletion strains, locus YLR221C, strain rsa3, active compounds read low 1.03 | S. cerevisiae deletion strains, locus YLR258W, strain gsy2, active compounds read low 0.994 | S. cerevisiae deletion strains, locus YLR262C, strain YPT6 (second series), active compounds read low 0.958 | S. cerevisiae deletion strains, locus YLR262C, strain YPT6, active compounds read low 1.05 | S. cerevisiae deletion strains, locus YLR268W, strain sec22, active compounds read low 0.953 | S. cerevisiae deletion strains, locus YLR320W, strain mms22, active compounds read low 0.976 | S. cerevisiae deletion strains, locus YLR330W, strain CHS5, active compounds read low 1.01 | S. cerevisiae deletion strains, locus YLR342W, strain FKS1 (second series), active compounds read low 1.03 | S. cerevisiae deletion strains, locus YLR342W, strain FKS1, active compounds read low 0.959 | S. cerevisiae deletion strains, locus YLR357W, strain rsc2, active compounds read low 0.954 | S. cerevisiae deletion strains, locus YLR370C, strain arc18, active compounds read low 1.01 | S. cerevisiae deletion strains, locus YLR371W, strain rom2, active compounds read low 0.988 | S. cerevisiae deletion strains, locus YLR384C, strain iki3, active compounds read low 0.997 | S. cerevisiae deletion strains, locus YLR418C, strain cdc73, active compounds read low 0.994 | S. cerevisiae deletion strains, locus YML016C, strain PPZ1, active compounds read low 1.01 | S. cerevisiae deletion strains, locus YML032C, strain rad52, active compounds read low 0.981 | S. cerevisiae deletion strains, locus YML120C, strain ndi1, active compounds read low 0.983 | S. cerevisiae deletion strains, locus YML124C, strain tub3, active compounds read low 0.997 | S. cerevisiae deletion strains, locus YMR058W, strain fet3, active compounds read low 0.984 | S. cerevisiae deletion strains, locus YMR078C, strain ctf18, active compounds read low 0.991 | S. cerevisiae deletion strains, locus YMR125W, strain sto1, active compounds read low 0.977 | S. cerevisiae deletion strains, locus YMR129W, active compounds read low 0.99 | S. cerevisiae deletion strains, locus YMR205C, strain PFK2, active compounds read low 0.976 | S. cerevisiae deletion strains, locus YMR223W, strain ubp8, active compounds read low 0.998 | S. cerevisiae deletion strains, locus YMR231W, strain pep5, active compounds read low 0.972 | S. cerevisiae deletion strains, locus YMR263W, strain SAP30, active compounds read low 1.01 | S. cerevisiae deletion strains, locus YMR307W, strain GAS1, active compounds read low 1.05 | S. cerevisiae deletion strains, locus YNL067W, strain RPL9B, active compounds read low 0.997 | S. cerevisiae deletion strains, locus YNL071W, strain lat1, active compounds read low 0.995 | S. cerevisiae deletion strains, locus YNL128W, strain TEP1, active compounds read low 1.02 | S. cerevisiae deletion strains, locus YNL153C, strain GIM3, active compounds read low 1 | S. cerevisiae deletion strains, locus YNL183C, strain NPR1, active compounds read low 0.986 | S. cerevisiae deletion strains, locus YNL209W, strain ssb2, active compounds read low 0.997 | S. cerevisiae deletion strains, locus YNL233W, strain BNI4, active compounds read low 1.02 | S. cerevisiae deletion strains, locus YNL248C, strain rpa49, active compounds read low 1 | S. cerevisiae deletion strains, locus YNL250W, strain rad50, active compounds read low 0.993 | S. cerevisiae deletion strains, locus YNL271C, strain bni1, active compounds read low 0.98 | S. cerevisiae deletion strains, locus YNL298W, strain CLA4, active compounds read low 0.984 | S. cerevisiae deletion strains, locus YNL307C, strain MCK1, active compounds read low 1 | S. cerevisiae deletion strains, locus YNL322C, strain KRE1 (second series), active compounds read low 0.964 | S. cerevisiae deletion strains, locus YNL322C, strain KRE1, active compounds read low 1.02 | S. cerevisiae deletion strains, locus YNR049C, strain mso1, active compounds read low 0.981 | S. cerevisiae deletion strains, locus YNR052C, strain pop2, active compounds read low 0.988 | S. cerevisiae deletion strains, locus YOL006C, strain TOP1, active compounds read low 0.983 | S. cerevisiae deletion strains, locus YOL012C, strain htz1 0.968 | S. cerevisiae deletion strains, locus YOL147C, strain pex11, active compounds read low 0.993 | S. cerevisiae deletion strains, locus YOR001W, strain rrp6, active compounds read low 0.994 | S. cerevisiae deletion strains, locus YOR061W, strain CKA2, active compounds read low 1.01 | S. cerevisiae deletion strains, locus YOR069W, strain VPS5, active compounds read low 1.01 | S. cerevisiae deletion strains, locus YOR070C, strain gyp1, active compounds read low 0.989 | S. cerevisiae deletion strains, locus YOR080W, strain dia2, active compounds read low 0.976 | S. cerevisiae deletion strains, locus YOR083W, strain WHI5, active compounds read low 0.954 | S. cerevisiae deletion strains, locus YOR106W, strain vam3, active compounds read low 0.956 | S. cerevisiae deletion strains, locus YOR136W, strain idh2, active compounds read low 0.992 | S. cerevisiae deletion strains, locus YOR144C, strain elg1, active compounds read low 0.986 | S. cerevisiae deletion strains, locus YOR184W, strain ser1, active compounds read low 0.976 | S. cerevisiae deletion strains, locus YOR231W, strain MKK1, active compounds read low 1.04 | S. cerevisiae deletion strains, locus YOR265W, strain rbl2, active compounds read low 0.988 | S. cerevisiae deletion strains, locus YOR270C, strain vph1, active compounds read low 1.01 | S. cerevisiae deletion strains, locus YOR290C, strain snf2, active compounds read low 1.01 | S. cerevisiae deletion strains, locus YOR316C, strain cot1, active compounds read low 0.989 | S. cerevisiae deletion strains, locus YPL051W, strain arl3, active compounds read low 0.997 | S. cerevisiae deletion strains, locus YPL055C, strain LGE1, active compounds read low 1.03 | S. cerevisiae deletion strains, locus YPL078C, strain atp4, active compounds read low 0.948 | S. cerevisiae deletion strains, locus YPL106C, strain sse1, active compounds read low 0.998 | S. cerevisiae deletion strains, locus YPL240C, strain hsp82, active compounds read low 0.985 | S. cerevisiae deletion strains, locus YPL241C, strain CIN2, active compounds read low 1 | S. cerevisiae deletion strains, locus YPL256C, strain CLN2, active compounds read low 1.03 | S. cerevisiae deletion strains, locus YPR119W, strain clb2, active compounds read low 0.983 | S. cerevisiae deletion strains, locus YPR141C, strain kar3, active compounds read low 0.993 | S. cerevisiae deletion strains, locus YPR163C, strain tif3, active compounds read low 0.981 | S. cerevisiae deletion strains, locus YPR167C, strain met16, active compounds read low 0.986 | S. cerevisiae deletion strains, strain wtn01, active compounds read low 0.99 | S. cerevisiae strains, strain wild type, active compounds read low 1.01
